Bioassay records as filed in PubChem BioAssay.
Pf growth 96h: Primary qHTS for delayed death inhibitors of the malarial parasite plastid, 96 hour incubation. P. falciparum luciferase reporter growth, 96 h. Potency, µM (series often up to 28.7 µM), without a hit: at the highest dose activity change, negative = inhibition, usual class: inhibitors. 320,000 compounds, 6.9% hits; further: on the % scale 0 is the no-effect control and ±100 the full control effect
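Plates of compound plus infected erythrocytes (2% hematocrit, 0.05% parasitemia final) incubate 96 hours, 37 C, 5% CO2. Detection reagent added; reduced luminescence from the parasites' luciferase reporter flags inhibition.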
HCV inhibitor: qHTS Assay for Inhibitors of Hepatitis C Virus (HCV); Huh7.5.1 HCVcc-Cre infection, luciferase reporter, 44 h; Potency, µM (top dose mostly 41.8 µM), for inactives: top-dose activity change, negative = inhibition, hits mostly inhibitors; 340,000 compounds, 3.4% hits; AID 651820, 2012; further: on the % scale 0 is the no-effect control and ±100 the full control effect
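Antiviral activity was scored by luciferase reporter output from cells infected with HCVcc-Cre (~0.5 moi) in presence of compound, 44 h infection period, cells seeded 1,000/well 4 h prior.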
VACV mCherry inh: qHTS for Stage-Specific Inhibitors of Vaccinia Orthopoxvirus: mCherry Reporter Primary qHTS; Vaccinia virus mCherry reporter infection, fluorescence; Potency, µM (titrated, usually from 36.5 µM), without a hit: at the top dose activity change, negative = inhibition, usual class: inhibitors; 310,000 compounds, 0.63% hits; calls by dose curve; tested in A549 cells; further: on the % scale 0 is the no-effect control and ±100 the full control effect; nearly all actives have a fitted effect of over 35% in size
NS1 function inh: qHTS Assay for Inhibitors of Influenza NS1 Protein Function | 270,000 compounds, 0.4% hits | Potency, µM (doses to about 46.1 µM), for the others: top-dose activity, positive = more growth; calls by dose curve; further: actives are rising curves; nearly all actives have a fitted effect of over 50% in size
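Recovery from NS1-induced slow growth read by OD600 in budding yeast switched to galactose assay medium (pH 6.0, -URA) at 1:100 dilution. Compound 23 nl per well; the matching strain lacking NS1 serves as control.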
Pf growth 48h: Primary qHTS for delayed death inhibitors of the malarial parasite plastid, 48 hour incubation. 310,000 compounds, 5.9% hits. P. falciparum luciferase growth in erythrocytes, 48 h. Potency, µM (highest dose often 28.7 µM), inactives show at the top dose activity change, negative = inhibition, actives largely listed as inhibitors; further: on the % scale 0 is the no-effect control and ±100 the full control effect
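Growth was read as firefly luciferase luminescence after a 48 h, 37 C, 5% CO2 exposure of compounds to reporter-bearing P. falciparum cultures (0.1% parasitemia, 2% hematocrit final) in Albumax-supplemented RPMI 1640.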
Vaccinia Venus: qHTS for Stage-Specific Inhibitors of Vaccinia Orthopoxvirus: Venus Reporter Primary qHTS; Vaccinia virus Venus reporter expression, fluorescence; Potency, µM (titrated, usually from 36.5 µM), for inactives: at the top dose activity change, negative = inhibition, hits mostly inhibitors; 330,000 compounds, 0.46% hits; AID 720580, 2013; calls by dose curve; tested in A549 cells; further: on the % scale 0 is the no-effect control and ±100 the full control effect; nearly all actives have a fitted effect of over 30% in size
Active calls of the source: *; i = inactive; ? = inconclusive; . = no result shown. Rows were chosen to be rich in hits. Some 11% of all compounds tested hit in one or more screens of this group. Unless noted, the call rests on the fitted dose curve; in most records, active means well fitted inhibition curve with a large enough effect; inconclusive means small, poorly fitted or top-dose-only effect, or another doubt; inactive means no such curve, though single readings can be large or run the other way. Potency means the concentration at half of the fitted maximal effect.

SMILES	Pf growth 96h	HCV inhibitor	VACV mCherry inh	NS1 function inh	Pf growth 48h	Vaccinia Venus
Cn1nccc1C(=O)N1CCCC(C(=O)c2ccc(C(F)(F)F)cc2)C1 (configuration not stated)	14.7µM*	?	-14.3%	-1.3%	28.3%	-4.0%
O=C(Nc1ccc([N+](=O)[O-])cc1Cl)c1cc(Br)ccc1O	.	.	3.55µM*	.	.	0.794µM*
Cn1c(Cn2c(=O)sc3ccccc32)nnc1SCc1ccccc1F	11.7µM*	-7.8%	.	-7.7%	.	.
CCOC(=O)N1CCN(C(=O)c2ccc3c(=O)n(CCc4ccccc4)c(=S)[nH]c3c2)CC1	8.28µM*	-14.0%	-13.1%	-16.1%	?	-12.0%
CN(C(=O)CN(c1ccccc1)S(=O)(=O)c1ccc(F)cc1)C1CCS(=O)(=O)C1 (configuration not stated)	33.0%	8.8%	.	2.0%	3.9%	.
CNCCc1ccc(OC)c(OC)c1	69.8%	16.6%	i	7.3%	39.5%	-8.6%
COCCNc1nc2c(c(=O)n(C)c(=O)n2C)n1Cc1cccc(C)c1	-17.8%	10µM*	.	-10.7%	-12.1%	.
CC(C)(C)c1csc(NC(=O)Cn2cnc3ccccc3c2=O)n1	-12.6%	14.1µM*	i	-173.3%	-11.4%	-7.3%
O=c1cc(CSc2nnc(-c3cccnc3)n2-c2ccccc2F)nc2sccn12	9.0%	-3.7%	-15.9%	26.6%	-11.9%	3.5%
S=c1[nH]c(-c2ccc(Br)cc2)cn1CCc1ccccc1	13.1µM*	-15.1%	-0.8%	.	?	-3.0%
COC(=O)c1cn(NC(=O)c2ccc(OC)c([N+](=O)[O-])c2)c(=O)c2ccccc12	?	-3.3%	i	.	0.6%	-4.8%
Nc1nc(Sc2ccc(C(F)(F)F)cn2)n[nH]1	-18.7%	13.8%	i	-0.2%	-8.5%	-7.7%
Cc1ccc(NC(=O)CN(C)C(=O)Cn2ccsc2=N)cc1	14.3%	-1.8%	-13.0%	.	0.0%	-16.1%
Cc1cc(Cl)c2oc(C(=O)NCC(C)(C)N3CCOCC3)c(C)c2c1	22.4%	?	i	-14.5%	?	1.7%
CC(NC(=O)c1ccc2c(c1)OCCO2)c1ccc(S(N)(=O)=O)cc1 (configuration not stated)	10.8%	8.0%	-2.8%	.	8.4%	-21.9%
CN(C)CCN1C(=O)C(O)=C(C(=O)c2cc3ccccc3o2)C1c1ccc(N(C)C)cc1 (configuration not stated)	9.28µM*	2.5%	31.9%	-8.3%	54.2%	11.4%
O=C(O)CC(CNS(=O)(=O)c1cccc2nsnc12)c1ccccc1 (configuration not stated)	-8.2%	9.3%	i	.	-12.0%	-5.3%
CC(C)N(C(=O)CSc1nc2ccc(Cl)cc2[nH]1)c1ccccc1	.	.	-11.0%	.	.	-9.8%
Cn1c(=O)c(C(=O)CN2CCN(S(=O)(=O)c3ccccc3)CC2)c(N)n(Cc2ccccc2)c1=O	?	-1.2%	-15.2%	-9.1%	?	?
Cc1[nH]nc2c1C1(C(=O)Nc3ccc([N+](=O)[O-])cc31)C(C#N)=C(N)O2 (configuration not stated)	.	-3.2%	.	2.5%	8.1%	.
COC(=O)[C@]1(Cc2ccccc2)N[C@H](c2ccc(-c3ccc4c(c3)OCO4)cc2)[C@@H]2C(=O)N(C)C(=O)[C@@H]21	?	-2.0%	-14.2%	.	?	-21.6%
CNC(=O)C(NC(=O)CNC(=O)c1ccc(Cl)cc1)C(C)(C)C (configuration not stated)	29.6%	14.8%	-4.7%	5.5%	10.7%	-9.6%
O=C(NCCc1ccc(Cl)cc1)C1CCN(C(=O)c2sccc2-n2cccc2)CC1	29.3%	8.91µM*	-20.8%	-5.1%	.	-26.7%
O=S(=O)(NCCN1CCOCC1)c1cccc(C(F)(F)F)c1	-19.5%	3.2%	.	-16.9%	18.9%	.
C=CCOc1c(CNc2ccc(C(=O)O)cc2)cccc1OCC	41.8%	19.4%	.	-2.6%	46.6%	.
O=c1[nH]c(CSc2cccc[n+]2[O-])nc2ccccc12	?	17.7%	.	-64.9%	13.1µM*	.
